The source of these data is PubChem BioAssay (NCI).

The panel holds about 83,000 compounds, 20% with a hit somewhere; the sample as a whole holds those more often.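 Method: cells in 96-well plates; compound added at one concentration; 48 h incubation; percent growth measured; values under 10 scored active.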 Active and inactive are the calls of the source.

The first experiment has as its system K-562 leukemia. Kind of experiment: NCI-60 one-dose screen, 48 h (100 = growth as untreated, 0 = no growth, -100 = all killed). Conditions: 10 µM unless noted.
With `NCCNc1nc2ccccc2c2c(=O)c3cc(F)cc(Cl)c3sc12`, the growth was -62.7% (active).
The same measure, in the same setting: with `C=C1C(=O)O[C@H]2[C@H]1CC/C(COC(=O)/C=C\C(=O)O)=C\CC[C@@]1(C)O[C@@H]21` the figure was 109% (inactive); with `COc1ccccc1C(=O)/C=C/c1ccccc1`, 23.1% (inactive); with `Cn1cc([C@@H]2Nc3ccc4[nH]ncc4c3[C@H]3[C@H]4CCC(C4)[C@H]32)c(C(F)(F)F)n1`, 15.7% (inactive).
The same measure, in the same setting: with `N#Cc1c(N)nc2c(c1N)C(c1ccc(F)cc1)c1ccc(N)cc1O2` (stereo unspecified) the figure was 104% (inactive); with `O=C(CN1C=NC2C(N3CCOCC3)=NC=NC21)c1ccc(Br)cc1` (stereo unspecified), 106% (inactive); with `CCCCN1CCN(c2ccc3nc(-c4ccc5nc(-c6ccc(OCC)cc6)[nH]c5c4)[nH]c3c2)CC1`, -29.1% (active).
Still for that read-out and setting: with `CCN(CCO)CCNc1ccc(C)c2sc3cc(Cl)ccc3c(=O)c12` the figure was -43.6% (active); with `COC(=O)/C(CCC=C(C)C)=C1\[C@@H](OC(C)=O)C[C@@]2(C)[C@H]1C[C@@H](O)[C@H]1[C@@]3(C)CC[C@H](NCCO)[C@@H](C)[C@@H]3CC[C@@]12C`, 94.8% (inactive).
With `CCCc1c(C)c2sc(=O)[nH]c2[nH]c1=O`, the growth is 107% (inactive).
As for `O=C(/C=C/c1ccc(Cl)cc1)c1ccc(Nc2nc(NCCO)nc(Nc3ccc(Cl)cc3)n2)cc1`, the growth is 37.6% (inactive).
Still for that read-out and setting: the value for `COc1cccc2c(=O)c3c(sc12)c(NCCCNCCO)nc1ccccc13` was -46.9% (active); that for `CCCCc1ccc(NS(=O)(=O)c2cc3c4c(c2)CCN4C(=O)CC3)cc1` was 7.56% (active); that for `O=C1/C(=C/c2ccc(O)cc2)COc2ccc(O)cc21` was 55.9% (inactive).
On the same count and under the same terms, the value for `Cc1cc(Nc2ccc(OCc3ccccc3)cc2)nc2cc(O)ccc12` was 5.02% (active); that for `O=C(c1nc2ccccc2[nH]1)C1[C@@H](c2cccc(O)c2)C2CC3CCCCC3N2[C@@]12C(=O)Nc1cc(Cl)ccc12` (stereo partly specified) was 21.5% (inactive); that for `O=c1oc2ccc(Br)cc2c(=O)n1-c1ccc(Br)cc1F` was 8.3% (active).
On the same count and under the same terms, the value for `O=C(/C=C/c1ccc(C(F)(F)F)cc1)c1ccc(Nc2nc(NCCO)nc(N3CCOCC3)n2)cc1` was 5.46% (active); that for `C#CCn1cc(C=C2C(=O)N(C)C(=O)N(C)C2=O)c2cc(Cl)ccc21` was 106% (inactive); that for `COc1ccc(/C=C2/SC(=O)N(CC(=O)N3CCN(c4cc5c(cc4F)c(=O)c(C(=O)O)cn5C4CC4)CC3)C2=O)cc1` was 110% (inactive).
In the case of `CCOC(=O)C1=C(C)N=c2s/c(=C\c3ccccc3O)c(=O)n2C1c1ccc(OC)c2ccccc12` (stereo unspecified), the growth was -48.4% (active).
Still for that read-out and setting: with `Nc1ccc(-c2ccc(-c3ccccc3N)c3[nH]c4ccccc4c23)cc1` the figure was 13.4% (inactive); with `CCOC(=O)c1c2c(n3cccc(Cl)c13)C(=O)c1ncccc1C2=O`, 62.3% (inactive).
The same measure, in the same setting: the value for `O=C(Nc1ccc(C23CC4CC(CC(c5ccccc5)(C4)C2)C3)cc1)c1cccs1` was 26.5% (inactive); that for `Cc1ccc2sc3c(NCCCNCCO)nc4ccccc4c3c(=O)c2c1` was -48.5% (active); that for `COc1ccccc1N1CCN(C(CNS(=O)(=O)c2ccc(Cl)cc2)c2cccnc2)CC1` (stereo unspecified) was 28.4% (inactive).
The same measure, in the same setting: the value for `CCn1c(-c2nonc2Nc2ccc(OC)cc2)nc2ccccc21` was 118% (inactive).
For `O=C(Nc1ccc(N2CCNCC2)cn1)c1[nH]ncc1Nc1ncnc2sc3c(c12)CCC3`, the growth is -65.2% (active).
Same read-out and setting: with `O=C(/C=C/c1cccc(Cl)c1)OCc1ccc2cc1OCC#C/C=C\C#CCO2` the figure was 81.9% (inactive); with `C[n+]1c2ccccc2nc2ccc(NCCO)cc21`, 68.2% (inactive).
Same read-out and setting: with `Nc1nc2c(ncn2[C@@H]2O[C@H](CS)[C@@H](O)[C@H]2O)c(=O)[nH]1` the figure was 97.2% (inactive).
On the same count and under the same terms, the value for `Cn1c(C(=O)c2cccc3ccccc23)nc2ccccc21` was 7.22% (active); that for `CC/C(=C(\CC)c1ccc(OCC[N+](C)(C)C)cc1)c1ccc(OC)cc1` was 30.4% (inactive).
`O=C(Nc1ccc(F)cc1F)c1cc(I)ccc1O`: the growth was 9.06% (active).
The same measure, in the same setting: the value for `CC(C)Cn1c2c(c(=S)[nH]c1=O)CCC2` was 103% (inactive); that for `CNCCNc1nc2ccccc2c2c(=O)c3cccc(C)c3sc12` was -52.5% (active).
On the same count and under the same terms, the value for `COC(=O)c1c2c(c(C)[n+]([O-])c1C)C(=O)C(NCc1ccc(F)c(F)c1)=CC2=O` was 18.4% (inactive); that for `O=C(Cn1cc(COc2ncnc3c2cnn3-c2ccccc2)nn1)Nc1ccccn1` was 96.7% (inactive).

In a further experiment the test system is MALME-3M melanoma. Described as above. The conditions noted are these: 10 µM unless noted.
Consider `NCCNc1nc2ccccc2c2c(=O)c3cc(F)cc(Cl)c3sc12`, for which the growth was 89.6% (inactive).
The same measure, in the same setting: the value for `C=C1C(=O)O[C@H]2[C@H]1CC/C(COC(=O)/C=C\C(=O)O)=C\CC[C@@]1(C)O[C@@H]21` was 99.8% (inactive); that for `COc1ccccc1C(=O)/C=C/c1ccccc1` was 99.1% (inactive); that for `Cn1cc([C@@H]2Nc3ccc4[nH]ncc4c3[C@H]3[C@H]4CCC(C4)[C@H]32)c(C(F)(F)F)n1` was 40.2% (inactive).
For `N#Cc1c(N)nc2c(c1N)C(c1ccc(F)cc1)c1ccc(N)cc1O2` (stereo unspecified), the growth is 136% (inactive).
The same measure, in the same setting: with `O=C(CN1C=NC2C(N3CCOCC3)=NC=NC21)c1ccc(Br)cc1` (stereo unspecified) the figure was 104% (inactive).
The same measure, in the same setting: the value for `CCCCN1CCN(c2ccc3nc(-c4ccc5nc(-c6ccc(OCC)cc6)[nH]c5c4)[nH]c3c2)CC1` was 36% (inactive); that for `CCN(CCO)CCNc1ccc(C)c2sc3cc(Cl)ccc3c(=O)c12` was -27.8% (active); that for `Cc1nn(-c2nc3ccccc3[nH]2)c2c1C(c1ccc(OCC(N)=O)cc1)CC(=O)N2` (stereo unspecified) was 88.2% (inactive).
Same read-out and setting: with `COC(=O)/C(CCC=C(C)C)=C1\[C@@H](OC(C)=O)C[C@@]2(C)[C@H]1C[C@@H](O)[C@H]1[C@@]3(C)CC[C@H](NCCO)[C@@H](C)[C@@H]3CC[C@@]12C` the figure was 93% (inactive).
On to `CCCc1c(C)c2sc(=O)[nH]c2[nH]c1=O`, for which the growth was 108% (inactive).
Same read-out and setting: with `O=C(/C=C/c1ccc(Cl)cc1)c1ccc(Nc2nc(NCCO)nc(Nc3ccc(Cl)cc3)n2)cc1` the figure was 90.3% (inactive); with `COc1cccc2c(=O)c3c(sc12)c(NCCCNCCO)nc1ccccc13`, 81.2% (inactive).
Still for that read-out and setting: the value for `CCCCc1ccc(NS(=O)(=O)c2cc3c4c(c2)CCN4C(=O)CC3)cc1` was 17.8% (inactive); that for `O=C1/C(=C/c2ccc(O)cc2)COc2ccc(O)cc21` was 100% (inactive).
On the same count and under the same terms, with `Cc1cc(Nc2ccc(OCc3ccccc3)cc2)nc2cc(O)ccc12` the figure was 43.6% (inactive).
Regarding `O=C(c1nc2ccccc2[nH]1)C1[C@@H](c2cccc(O)c2)C2CC3CCCCC3N2[C@@]12C(=O)Nc1cc(Cl)ccc12` (stereo partly specified), the growth was 32.1% (inactive).
`O=c1oc2ccc(Br)cc2c(=O)n1-c1ccc(Br)cc1F`: the growth is -28.4% (active).
On the same count and under the same terms, the value for `O=C(/C=C/c1ccc(C(F)(F)F)cc1)c1ccc(Nc2nc(NCCO)nc(N3CCOCC3)n2)cc1` was 97% (inactive); that for `C#CCn1cc(C=C2C(=O)N(C)C(=O)N(C)C2=O)c2cc(Cl)ccc21` was 97.9% (inactive); that for `COc1ccc(/C=C2/SC(=O)N(CC(=O)N3CCN(c4cc5c(cc4F)c(=O)c(C(=O)O)cn5C4CC4)CC3)C2=O)cc1` was 98.5% (inactive).
On the same count and under the same terms, with `CCOC(=O)C1=C(C)N=c2s/c(=C\c3ccccc3O)c(=O)n2C1c1ccc(OC)c2ccccc12` (stereo unspecified) the figure was -86.7% (active); with `Nc1ccc(-c2ccc(-c3ccccc3N)c3[nH]c4ccccc4c23)cc1`, 36.8% (inactive).
Take `CCOC(=O)c1c2c(n3cccc(Cl)c13)C(=O)c1ncccc1C2=O`: the growth was 42.7% (inactive).
Same read-out and setting: the value for `O=C(Nc1ccc(C23CC4CC(CC(c5ccccc5)(C4)C2)C3)cc1)c1cccs1` was 84.5% (inactive).
On the same count and under the same terms, the value for `Cc1ccc2sc3c(NCCCNCCO)nc4ccccc4c3c(=O)c2c1` was 85% (inactive); that for `COc1ccccc1N1CCN(C(CNS(=O)(=O)c2ccc(Cl)cc2)c2cccnc2)CC1` (stereo unspecified) was 60.2% (inactive); that for `CCn1c(-c2nonc2Nc2ccc(OC)cc2)nc2ccccc21` was 120% (inactive).
Still for that read-out and setting: the value for `O=C(Nc1ccc(N2CCNCC2)cn1)c1[nH]ncc1Nc1ncnc2sc3c(c12)CCC3` was -47.7% (active).
Take `O=C(/C=C/c1cccc(Cl)c1)OCc1ccc2cc1OCC#C/C=C\C#CCO2`: the growth is 99.7% (inactive).
Still for that read-out and setting: the value for `C[n+]1c2ccccc2nc2ccc(NCCO)cc21` was 101% (inactive).
Still for that read-out and setting: with `Nc1nc2c(ncn2[C@@H]2O[C@H](CS)[C@@H](O)[C@H]2O)c(=O)[nH]1` the figure was 97.5% (inactive).
Regarding `CC/C(=C(\CC)c1ccc(OCC[N+](C)(C)C)cc1)c1ccc(OC)cc1`, the growth was 68.3% (inactive).
Still for that read-out and setting: the value for `O=C(Nc1ccc(F)cc1F)c1cc(I)ccc1O` was -17.6% (active); that for `CC(C)Cn1c2c(c(=S)[nH]c1=O)CCC2` was 103% (inactive).
On the same count and under the same terms, with `CNCCNc1nc2ccccc2c2c(=O)c3cccc(C)c3sc12` the figure was -11.3% (active); with `COC(=O)c1c2c(c(C)[n+]([O-])c1C)C(=O)C(NCc1ccc(F)c(F)c1)=CC2=O`, -70.8% (active).
Still for that read-out and setting: the value for `O=C(Cn1cc(COc2ncnc3c2cnn3-c2ccccc2)nn1)Nc1ccccn1` was 94.5% (inactive).
